Compound activity from PubChem.
TEAD-YAP inh – TEAD-YAP interaction inhibition, primary screen, TEAD-YAP interaction inhibitor project, luminescence, HEK-TIYL cells; AID 1259422, 2018; 640,000 tested, 1.4% active; TEAD-Gal4/YAP UAS-luciferase luminescence; inhibition, % at 9.12 µM; in the data active = inhibition above about 32%
GPR151 ag – activators of human GPR151, primary screen, cell-based, PathHunter beta-arrestin, luminescence; AID 1508602, 2020; G-protein coupled receptor 151 (Homo sapiens), Q8TDV0; 650,000 tested, 1% active; activation, % at 11.2 µM; PathHunter beta-arrestin GPR151 cells; in the data active = activation above about 4.9%
MITF inh – MITF inhibitors, primary screen, biochemical, AlphaScreen, human. Microphthalmia-associated transcription factor (Homo sapiens), O75030. AlphaScreen MITF homodimerization, bead proximity signal. inhibition, % at 2.6 µM. 650,000 tested, 0.91% active. AID 1259374, 2018; in the data active = inhibition above about 50%
FBW7 activator – FBW7 E3 ligase activators, primary screen, biochemical, AlphaScreen, human | AID 1259310, 2017 | AlphaScreen FBW7–phospho-cyclin E peptide binding, activator screen | F-box/WD repeat-containing protein 7 (Homo sapiens), Q969H0 | 650,000 tested, 0.13% active | normalized activity (activation), % at 26.1 µM; in the data active = normalized activity above about 1.9%;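 note: purified mutant Fbw7 with reduced substrate affinity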
Target sequence (Q969H0 whole entry, looked up): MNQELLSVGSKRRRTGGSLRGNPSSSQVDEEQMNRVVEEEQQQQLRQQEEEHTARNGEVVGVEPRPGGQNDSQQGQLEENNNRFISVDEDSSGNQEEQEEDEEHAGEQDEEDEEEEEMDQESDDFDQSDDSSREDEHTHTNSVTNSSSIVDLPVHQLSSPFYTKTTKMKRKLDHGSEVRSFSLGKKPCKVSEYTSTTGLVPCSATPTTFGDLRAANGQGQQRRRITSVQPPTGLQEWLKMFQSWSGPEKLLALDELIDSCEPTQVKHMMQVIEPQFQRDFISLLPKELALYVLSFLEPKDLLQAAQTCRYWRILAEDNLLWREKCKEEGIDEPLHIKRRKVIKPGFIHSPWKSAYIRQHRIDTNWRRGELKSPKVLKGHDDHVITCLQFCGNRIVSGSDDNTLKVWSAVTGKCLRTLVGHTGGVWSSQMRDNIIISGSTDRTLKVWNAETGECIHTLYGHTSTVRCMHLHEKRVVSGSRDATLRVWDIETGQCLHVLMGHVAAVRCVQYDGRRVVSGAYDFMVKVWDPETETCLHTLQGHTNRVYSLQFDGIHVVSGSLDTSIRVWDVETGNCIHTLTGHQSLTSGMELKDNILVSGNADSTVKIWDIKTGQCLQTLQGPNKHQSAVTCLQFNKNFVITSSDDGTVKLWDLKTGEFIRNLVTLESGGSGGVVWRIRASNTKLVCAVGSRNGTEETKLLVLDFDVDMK
A number is an active result; . = inactive. This is a sample that favours compounds with a hit; in the whole collection about 3.5% have one here.

SMILES	TEAD-YAP inh	GPR151 ag	MITF inh	FBW7 activator
COc1cc(/C=C2\C(=O)N(c3ccc(S(N)(=O)=O)cc3)N=C2C)cc(OC)c1O	.	.	.	.
COc1ccc(OC)c(C(=O)c2oc3ccc(Br)cc3c2N)c1	49	.	.	.
COCCCNC(=O)/C(C#N)=C/c1cc(C)n(-c2sc3c(c2C#N)CCCC3)c1C	59	.	.	.
Cc1nc(N2CCCCC2)c2c(C)c(C(=O)N3CCCCC3C)sc2n1 (centres undefined)	.	.	.	.
c1ccc(CNc2ccnc(Nc3ccc(N4CCOCC4)cc3)c2)cc1	34	.	.	.
Cc1ccc(C(=O)Nc2ccc(Sc3ccccc3)cc2)cc1S(=O)(=O)N1CCOCC1	36	.	.	.
O=C1CSc2ccc(C(=O)N3CCN(c4cccc(Cl)c4)CC3)cc2N1	56	.	.	.
O=C(Nc1nccs1)c1cc2c(s1)CCCC2	65	.	.	.
O=C(c1ccco1)N1CCN(c2nccn3c(-c4ccccc4CO)cnc23)CC1	.	.	.	.
COCCNc1ccnc2c(-c3cccc(C(=O)O)c3)cnn12	99	.	.	.
Fc1ccc(-c2csc3ncnc(NCCc4cccs4)c23)cc1	43	.	.	.
CCCCN1C(C)=CC(=C2C(=O)c3ccccc3C2=O)C=C1C	55.8	.	.	.
CCOC(=O)C1=C(C)NC(=O)NC1c1ccc(-c2ccccc2)cc1 (centres undefined)	40	.	.	.
O=C1C(Cl)=C(N2CCCCC2)C(=O)C(Cl)=C1/C=C/N1CCCCC1	.	.	86.2	.
Cc1nc2ccccc2c(=O)n1/N=C/c1ccc(O)c(O)c1O	.	.	57	.
OCC1(Cc2ccccc2)CCN(Cc2cccc3nonc23)CC1	.	.	.	.
O=C(NCCc1ccccc1)c1ccc(OC2CCN(C(=O)c3cscn3)CC2)cc1	64.4	.	.	.
CN(C)c1ccc(/C=C/c2cc(C(C)(C)C)nc(C(C)(C)C)c2)cc1	.	.	.	.
O=C(CC1SC(=Nc2cccc(O)c2)NC1=O)Nc1ccc(Br)cc1 (centres undefined)	.	.	.	.
CSc1ccc(/C=C2/C(=O)ON=C2c2ccccc2)cc1	.	.	.	.
COc1ccc(OC)c(C(=O)CSc2ncn[nH]2)c1	.	.	.	.
CC(C)(C)C(=O)NNC(=O)COc1ccc(Cl)cc1	.	.	.	.
COc1ccc(-c2nc(C)c(CCNC(=O)c3cccc(OC)c3)s2)cc1	.	.	.	.
Cc1ccc2nc(NC(=O)COc3ccc(Cl)cc3Cl)sc2c1	.	.	.	.
COc1cc(/C(C)=N/NC(=O)c2n[nH]c3c2CCC3)ccc1O	35	.	.	.
SMILES	TEAD-YAP inh	GPR151 ag	MITF inh	FBW7 activator
CC(C)(C)P(=NC(=S)NNCCO)(N1CCCCCC1)N1CCCCCC1	78	.	.	.
Cc1cccc2cc(CN(CCO)C(=O)Nc3ccc(F)cc3)c(=O)[nH]c12	.	.	.	2.3
C#CCN1CCC(N2CCN(c3ccccc3OCC)CC2)CCC1=O (centres undefined)	.	.	.	.
CC(=O)C1=C(C)Nc2nnnn2C1c1ccccc1F (centres undefined)	.	.	.	.
NNC(=O)/C(=C/c1cccs1)NC(=O)c1ccccc1	46.6	.	.	.
Cc1ccc(NC(=O)COc2c(C)cccc2C)c(Br)c1	.	.	.	2.5
O=C1CCCN1CCCNc1nc(NCCN2CCOCC2)nc2c1ncn2C1CCCCC1	.	.	.	.
COc1ccc(/C(O)=C2\C(=O)C(=O)N(CCCN3CCOCC3)C2c2ccc(C)cc2)cc1 (centres undefined)	.	.	.	.
CCc1ccc(C(=O)Nc2nc3ccccc3s2)cc1	50	.	.	.
O=C(Cn1ncc2ccsc2c1=O)NC1CC1	.	.	.	.
CCC[n+]1c(/C=C2\Sc3ccccc3N2CC)ccc2ccccc21	88	.	.	.
CC(=O)/C(N=Nc1ccc([N+](=O)[O-])cc1)=C(/O)c1ccccc1	.	.	.	.
N/C(=N\OC(=O)c1sc2ccccc2c1Cl)c1ncon1	40	.	.	.
COc1cccc(C(=O)NC(c2ccco2)c2cc(Cl)c3cccnc3c2O)c1 (centres undefined)	79	.	.	.
Oc1c(C(Nc2ncccn2)c2ccco2)ccc2cccnc12 (centres undefined)	.	.	.	.
CCOCCCNC(=O)CN1CC(=O)N2CCCC2C1=O (centres undefined)	.	.	.	.
COc1cc(C2CC(=O)c3c([nH]c(C(=O)OCCSC)c3C)C2)cc(OC)c1OC (centres undefined)	56	.	.	.
Cc1ccc(S(=O)(=O)Nc2ccc(Cl)c3cccnc23)cc1	58	.	.	.
O=C(NCc1ccncc1)c1ccc(OC2CCN(C3CCSCC3)CC2)cc1	.	.	.	.
O=C(Nc1ccc2nc(SCc3ccc(Br)cc3)sc2c1)c1ccc(Cl)cc1Cl	.	.	.	.
COc1cc(/C=N/Nc2ncnc3nc[nH]c23)cc(OC)c1OC	.	.	.	.
O=C(Cc1ccc(Cl)cc1)NCc1cccs1	.	.	.	9.5
CSc1ncccc1C(=O)Nc1nc2ccccc2[nH]1	.	.	.	.
O=C(Nc1ccc(C(=O)c2ccc(Cl)cc2)c(Cl)c1)c1cc(Cl)ccc1O	40	.	.	.
CCOc1ccc(S(=O)(=O)N(C(=O)c2ccncc2)c2ccc3oc(C)c(C(=O)OC)c3c2)cc1	64	.	.	.
SMILES	TEAD-YAP inh	GPR151 ag	MITF inh	FBW7 activator
Nc1ccc2cc3ccc(N)cc3nc2c1	.	.	75	.
CN(C)S(=O)(=O)N1CCC(Oc2cccc(C(=O)NC3CCCCC3)c2)CC1	43	.	.	.
Cc1cc(NC(=O)CSc2nc3ccccc3c(=O)n2CCCN2CCCCC2)n[nH]1	84	.	.	.
Cc1ccc(CN2CCNC(=O)C2CC(=O)N(C)CCc2cnn(C)c2)cc1 (centres undefined)	.	.	.	.
COc1cc(Nc2cc(C)nc(Nc3cccc(N(C)C)c3)n2)cc(OC)c1OC	48.0	.	.	.
CC(=O)Nc1ccc2nc(-c3ccc(OC(C)=O)cc3)sc2c1	78.1	.	.	.
N#Cc1c(NC(=O)Cc2ccccc2)sc2c1CCC2	.	.	.	.
CC[C@@H]1NC(=O)[C@@H]2C[C@H](NC(=O)c3cccc(OC)c3)CN2C1=O	.	.	.	.
